KinaseGlo FLuc: blocks Kinase-Glo luciferase, a counter-screen artifact | AID 1379 | Q27757 | Potency, µM (series often up to 38.3 µM), inactives show at the top dose activity change, negative = inhibition, actives largely listed as inhibitors | Kinase-Glo luciferase, ATP luminescence, 8 min | 0.28% of 200,000 active; further: on the % scale 0 is the no-effect control and ±100 the full control effect; nearly all actives have a fitted effect of over 60% in size
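Compound is pinned into ATP-containing buffer (10 uM ATP, imidazole pH 7.2, 7 mM MgCl2). Kinase-Glo luciferase reagent is then added. Light output is recorded following an 8-min room-temperature incubation.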
FLuc modulator: inhibits or activates purified firefly luciferase, miR-21 counter-screen. P08659. purified FLuc, Km substrates, luminescence inhibition. Potency, µM (highest dose often 57.5 µM), without a hit: at the highest dose activity change, negative = inhibition, actives largely listed as inhibitors. 6.9% of 360,000 active. AID 588342;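 further: plate controls were vehicle for no effect and reference inhibitor for full effect; nearly all actives have a fitted effect of over 55% in size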
Target sequence (P08659 whole entry, looked up): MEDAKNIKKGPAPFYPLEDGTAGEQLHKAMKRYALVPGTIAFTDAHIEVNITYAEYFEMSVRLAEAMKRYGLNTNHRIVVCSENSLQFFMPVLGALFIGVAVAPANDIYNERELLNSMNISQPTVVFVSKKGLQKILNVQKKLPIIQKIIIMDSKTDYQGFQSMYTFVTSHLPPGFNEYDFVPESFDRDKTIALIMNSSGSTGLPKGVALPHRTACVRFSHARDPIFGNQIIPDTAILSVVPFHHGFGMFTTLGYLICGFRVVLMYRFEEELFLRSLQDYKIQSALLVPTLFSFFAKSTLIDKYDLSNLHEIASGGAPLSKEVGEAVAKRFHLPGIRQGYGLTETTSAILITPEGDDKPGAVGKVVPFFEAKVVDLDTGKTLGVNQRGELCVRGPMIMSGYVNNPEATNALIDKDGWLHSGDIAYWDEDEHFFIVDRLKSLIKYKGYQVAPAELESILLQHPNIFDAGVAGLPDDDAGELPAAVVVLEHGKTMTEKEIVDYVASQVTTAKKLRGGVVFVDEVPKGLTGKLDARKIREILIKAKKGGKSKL
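Purified P. pyralis luciferase (10nM final) with 10uM D-luciferin and 10uM ATP (Km levels) in 50mM Tris acetate pH 7.5, 10mM Mg acetate, 0.01% Tween-20, 0.05% BSA; qHTS 6-point titration, ~60 µM downward; luminescence read.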
NPC1 prom act: activates the NPC1 promoter. Huh7 NPC1 promoter luciferase reporter, 24 h. Potency, µM (highest dose often 9.22 µM), inactives show at the top dose activation, usual class: activators. 2.4% of 320,000 active; further: % of control where 0% means no effect; nearly all actives have a fitted effect of over 60% in size
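In 1536-well qHTS, Huh7 cells harboring an NPC1 promoter–luciferase construct received compound for 24 h; activation was quantified by luminescence following luciferase reagent addition.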
SMN2 splice up: increases expression of the SMN2 splice variant; 2.8% of 210,000 active; Potency, µM (doses to about 46.1 µM), inactives show at the top dose activity change, positive = activation, most hits filed as activators; HEK293 SMN2-luciferase splicing reporter, luminescence, 30-36 h; further: % of control where 0% means no effect; nearly all actives have a fitted effect of over 55% in size
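HEK293 cells carry an SMN2 minigene-luciferase reporter in which exon 7 inclusion puts luciferase in frame. Cells were seeded at 2000 cells/well, attached for 10-12 hours, then exposed to compounds for 30-36 hours at 37C before ONE-Glo luminescence.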
ELG1 genotoxic: induces genotoxicity in HEK293T cells with luciferase-tagged ELG1; HEK293T ELG1-luciferase reporter, luminescence, 16 h; Potency, µM (highest dose often 46 µM), inactives show at the highest dose activity change, positive = activation, most hits filed as activators; 1.3% of 330,000 active; AID 504466; further: % of control where 0% means no effect; nearly all actives have a fitted effect of over 60% in size
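After overnight (16 hr) compound treatment at 37 °C, ELG1-luciferase HEK293T cells were lysed with ONE-Glo; luminescence quantified 30 min later at room temperature.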
Rab9 promoter act: Rab9 promoter activation. Huh7 Rab9 promoter-luciferase reporter, luminescence, 24 h. Potency, µM (series often up to 9.22 µM), inactives show at the top dose activation, negative = inhibition, usual class: activators. 2.8% of 320,000 active. AID 485297; further: % of control where 0% means no effect; nearly all actives have a fitted effect of over 60% in size
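Cells were plated at 1500 per well in reduced-serum medium with 10% FBS and left 2 h. Compound in DMSO was then added for 24 h at 37 °C. Reporter signal was read by luminescence after 10 min with luciferase detection reagent.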
An asterisk follows results filed as active; ? = inconclusive; . = no result given. Hits are enriched below; roughly 7.3% of the tested compounds scored in any of these assays. The call rests on the fitted dose curve; in most records, active means well fitted curve in the direction sought with a large enough effect; inconclusive means small, poorly fitted or top-dose-only effect, or another doubt; inactive means no such curve, though single readings can be large; an effect the other way counts as inactive or inconclusive. Potency means the concentration at half of the fitted maximal effect.

SMILES	KinaseGlo FLuc	FLuc modulator	NPC1 prom act	SMN2 splice up	ELG1 genotoxic	Rab9 promoter act
Cc1ccc(SCCOCCN2CC(C)OC(C)C2)cc1 (stereo unspecified)	.	0%	2%	.	1%	-6%
CCN(c1ccccc1)c1ncnc2c1cnn2-c1ccc(OC)cc1	.	6.7µM*	.	.	.	.
O=C(/C=C/c1ccc(OCCCF)cc1)N1CCOCC1	.	24µM*	?	.	?	?
O=C(Nc1ccc2nc(-c3ccccc3)[nH]c2c1)c1ccco1	-2%	11µM*	?	16µM*	?	?
CCSc1nnc(NC(=O)c2csc(C)c2)s1	2%	-17%	2.8µM*	14µM*	?	2.2µM*
Cc1ccc2oc(-c3ccc(C)c(NC(=S)NC(=O)c4cccs4)c3)nc2c1	2%	6µM*	19%	?	8.2µM*	29%
Nc1ccc2nc(-c3ccccc3)[nH]c2c1	?	7.6µM*	3.2µM*	18µM*	?	3.2µM*
Cc1cccc(-n2nnc(C(=O)NCc3ccc4c(c3)OCO4)c2N)c1	-2%	2%	7%	6%	-3%	7%
CC(C)CNS(=O)(=O)c1ccc(OCC(=O)Nc2ccc3c(c2)OCCO3)cc1	5%	1%	-2%	.	-2%	1%
Cc1cc(C(=O)OCC(=O)NCc2ccc(F)cc2)c2ccccc2n1	.	4%	-8%	.	0%	0%
O=C1/C(=C/c2ccccn2)SC(=S)N1NS(=O)(=O)c1ccccc1	1%	?	7%	-39%	-2%	-1%
CCOc1ccc(NC(=O)c2cccnc2C(=O)O)cc1	-6%	?	9%	8%	8%	4%
CC(=O)Nc1ccc2nc(-c3ccc(Br)o3)[nH]c2c1	-22%	3.8µM*	?	?	?	3.5µM*
CN(CC(=O)Nc1ccccc1C(F)(F)F)C(=O)C1CCN(C(=O)c2ccc(Cl)cc2)CC1	.	2%	-3%	.	4%	0%
Cc1ccc(CNC(=O)CCCCCNc2nc(=S)[nH]c3ccccc23)cc1	-1%	-4%	-10%	9%	-10%	-4%
O=C(NC1CC1)C1=C[C@@H](C2CC2)C[C@@H](OCc2ccc(CO)cc2)O1	.	-3%	-1%	.	4%	-4%
CNC(=O)c1cc(OCC(F)(F)F)ccc1OCC(F)(F)F	3%	-1%	-1%	3%	-1%	0%
C=CCn1c(C)c(C(C)=O)c(N2CCN(c3ccccc3)CC2)nc1=S	-4%	1%	1%	-7%	-1%	-1%
CC1(C)CC(=O)c2cnc(NC3CC3)nc2C1	2%	3%	-3%	-5%	0%	0%
COc1cccc(SCc2noc(C(=O)NC(C)C)c2C(=O)O)c1	0%	-11%	-3%	20%	-2%	3%
NC(=O)c1c(NC(=O)c2ccncc2)sc2c1CCCC2	-2%	11µM*	?	-80%	5%	?
COc1cc2ccccc2cc1C(=O)Nc1ccc2oc(-c3ccc(F)cc3)nc2c1	.	0%	.	1%	.	.
Cc1[nH]c2ccccc2c1/C=N\NC(=O)CNc1ccc2c(c1)OCO2	1%	11µM*	1%	-8%	0%	-6%
COc1ccc(/C=N/Nc2ccccn2)cc1OC	.	7.6µM*	?	.	?	?
Nc1ccc2oc(=O)c3ccccc3c2c1	7%	-19%	?	14µM*	?	?
SMILES	KinaseGlo FLuc	FLuc modulator	NPC1 prom act	SMN2 splice up	ELG1 genotoxic	Rab9 promoter act
CCOC(=O)Cc1csc(NC(=O)c2ccc(Br)o2)n1	1%	?	-2%	-4%	7%	1%
CC1(C)Cc2nc3sc4c(N(CCO)CCO)nnnc4c3cc2CO1	-2%	?	10%	1%	10%	18%
O=c1oc2ccccc2cc1-c1ccc(O)cc1O	-3%	?	-1%	2%	5%	-2%
Cc1c(C(=O)Nc2ccccn2)oc2c(Cl)cccc12	.	?	5%	.	5.2µM*	13%
Cc1sc2nc(SCc3nnc(-c4cccs4)o3)n(C3CCCC3)c(=O)c2c1C	1%	8%	-4%	-11%	-7%	-3%
COc1ccc(C(=O)NN/C(=N/S(=O)(=O)c2ccc(C)cc2)c2ccccc2)cc1	.	5.4µM*	2.8µM*	.	?	2.5µM*
O=C(COC(=O)c1ccccc1)NC12CC3CC(CC(C3)C1)C2	.	6.7µM*	-2%	.	-1%	0%
O=C(COc1ccc(Cl)cc1)N1CCN(C(=O)c2ccccc2F)CC1	.	-2%	-3%	.	-6%	-9%
C=CC(=O)Nc1sc2c(c1C(N)=O)CCCC2	.	?	-12%	.	4%	-3%
CS(=O)(=O)Nc1ccc(C2=NN(C(=O)c3ccco3)C(c3ccco3)C2)cc1 (stereo unspecified)	.	?	0%	.	3%	-2%
CC(=O)N1N=C(c2cccnc2)OC1c1ccc(C(C)C)cc1 (stereo unspecified)	7%	?	-2%	10%	10%	-8%
O=C(NCCc1cccs1)c1cccs1	-2%	13µM*	2.8µM*	?	?	2.8µM*
COc1ccc(NC(=O)c2c(NCc3cccc(F)c3)sc3c2CCCC3)c(OC)c1	.	-11%	.	.	.	.
O=C(COC(=O)c1cccc([N+](=O)[O-])c1)c1ccc2c(c1)OCO2	.	2.7µM*	3.5µM*	.	21µM*	2.5µM*
Cc1ccc2nc(-c3ccc(SCC(=O)O)nc3)[nH]c2c1	-12%	5.4µM*	-3%	18%	2%	6%
O=C(Nc1ccccc1C(F)(F)F)c1noc2c1CCCCC2	.	2.7µM*	.	11µM*	.	.
Oc1ccc(/C=C/c2nc(-c3ccccc3O)n(-c3ccccc3)n2)cc1	-6%	17µM*	-4%	-16%	0%	5%
COc1cc(C2C(=O)N(C3CCCCC3)CC(=O)N2C2CCCC2)ccc1OC(C)C (stereo unspecified)	.	-10%	.	.	.	.
Nc1ccc2c(c1)nnn2-c1ccccc1	.	?	?	.	12%	25%
Cc1ccc(Cn2ccc(NC(=O)c3nn(C)cc3Cl)n2)cc1	-4%	21µM*	?	15%	12%	?
Cc1cnn(C(=O)c2cc(-c3ccccc3)nc3ccccc23)c1	-4%	17µM*	2%	7%	-3%	8%
CSc1ccccc1NC(=O)Nc1ccc(Cl)cc1	-2%	11µM*	?	-31%	?	?
